In paper PMC4552634, “A New Set of Chemical Starting Points with Plasmodium falciparum Transmission-Blocking Potential for Antimalarial Drug Discovery” (PLoS ONE, 2015):
Where two headings read alike, the source gives them in different places. The campaign covered roughly 13,000 compounds. About 3,200 (25%) showed an effect of 50% or more. The list shows a part of the results.

Tested on: P. falciparum stage V gametocytes
Set-up: BacTiter-Glo ATP luminescence viability of purified stage V gametocytes in 384-well plates, per cent inhibition versus DMSO
Conditions: 48 h, 5 µM, inhibitor

SMILES	% Inhibition (% Inhibition) [%]	% Inhibition [%]
COc1ccc(C[C@H](N)C(=O)N[C@H]2[C@@H](O)[C@H](n3cnc4c(N(C)C)ncnc43)O[C@@H]2CO)cc1 [TCMDC-123493]	123.8	–
O=C(c1ccccc1)C1CC1CN1CC=C(c2c[nH]c3ccccc23)CC1 (stereo not drawn) [TCMDC-136771]	–	-5.765
Cc1cccc2[nH]c(-c3ccc(-c4ccc(CN5CCN(CCC#N)CC5)cc4)cc3)nc12 [TCMDC-133867]	–	-11.37
CN1CCN(Cc2cc3cc(NC(=O)/C=C/c4ccc(Cl)cc4)ccc3s2)CC1 [TCMDC-135631]	–	-73.77
CN1CCC(Oc2ccc(CN3CC[C@H](NC(=O)c4ccc(Cl)c(Cl)c4)C3)c3ccccc23)C1 (some centres unmarked) [TCMDC-140271]	–	51.75
Cc1[nH]c(C)c(-c2ccc(OCCOc3ccc(C(F)(F)F)cn3)cc2)c(=O)c1Br [TCMDC-135554]	–	40.45
COc1cc(C2=NN(S(=O)(=O)c3c(C)cc(C)cc3C)CCCC2)ccc1Cl [TCMDC-136217]	–	20.4
CC(C)C[C@H](NC(=O)c1cc2ccccc2s1)C(=O)N[C@H]1CCN(Cc2ccc(OC[C@@H]3CCCN3C)c3ccccc23)C1 [TCMDC-140290]	–	74.51
Cn1nc(-c2ccc(S(=O)(=O)NC3CCC(CN4CCC(c5c[nH]c6ccccc56)CC4)CC3)s2)cc1C(F)(F)F (centres unmarked) [TCMDC-140166]	62.77	–
O=C(N[C@@H](CC1CCCCC1)C(=O)NCc1cccc(C(F)(F)F)c1)c1ccc(O)c(-c2ccc(Cl)c(Cl)c2)c1 [TCMDC-140836]	–	10.47
CC(C)(C)COC(=O)c1ccc(NC(=O)N[C@@H](Cc2ccc(O)cc2)C(=O)NC2CCN(Cc3ccc(O)cc3)C2)cc1 (some centres unmarked) [TCMDC-135356]	–	-84.6
FC(F)(F)c1ccc2nc(-c3ccc(-c4cccc(CN5CCCCC5)c4)cc3)[nH]c2c1 [TCMDC-133886]	–	-44.09
NC(N)=Nc1nccc(NCc2ccccc2)n1 [TCMDC-141971]	–	14.91
O=S(=O)(NCCN1CCCC1)c1ccc(-c2ccc(CNC3Cc4ccccc4C3)cc2)s1 [TCMDC-132234]	–	69.5
O=C(Nc1ccccc1C(F)(F)F)NC1CCC(CN2CCC(c3c[nH]c4ccccc34)CC2)CC1 (centres unmarked) [TCMDC-140197]	5.962	–
NCC1CCCN1Cc1ccc(-c2cccc(-c3nc4ccc(F)cc4[nH]3)c2)cc1 (centres unmarked) [TCMDC-132998]	–	102.5
Cc1ccccc1C1CCN(C2CCC(NC(=O)c3ccc(-c4cc(C(F)(F)F)nn4C)s3)CC2)CC1 (centres unmarked) [TCMDC-134107]	–	-22.15
COc1ccc(C(=O)CCc2ccc(O)cc2)cc1 [TCMDC-124290]	–	-50.17
Cc1nc(Cl)c2c(-c3ccccc3)csc2n1 [TCMDC-125437]	–	-3.595
COC(=O)c1ccc(CC(C)NCC(O)c2cccc(OCc3ccccc3)c2)cc1 (centres unmarked) [TCMDC-131486]	–	29.25
O=S(=O)(NCCN1CCCC1)c1ccc(-c2ccc(CNCc3ccc(F)cc3)cc2)s1 [TCMDC-132284]	–	66.59
CN1CCCC1CCNc1ncc2c(-c3ccc(NC(=O)Nc4cc(C(F)(F)F)ccc4F)cc3)nn(C)c2n1 (stereo not drawn) [TCMDC-141584]	–	59.4
CC(CO)(CO)NCc1cc2ccc3ccsc3c2c2ccccc12 [TCMDC-137753]	–	1.403
N#Cc1ccc(N[C@@H](CC2CCCCC2)C(=O)N[C@@H]2CCCc3ccccc32)c2ccccc12 [TCMDC-136633]	–	13.98
Cc1ncccc1-c1cccc2c(NC(=O)Nc3ccc4nccc(N5CCN(C)CC5)c4c3)cccc12 [TCMDC-139369]	–	-6.373

SMILES	% Inhibition (% Inhibition) [%]	% Inhibition [%]
CN(C)c1ccc(C=Cc2nc(=O)c3ccccc3o2)cc1 [TCMDC-123870]	–	44.95
Clc1ccc(CNc2nc(NCCc3cnc[nH]3)nc(N3CCCC4CCCCC43)n2)cc1 (centres unmarked) [TCMDC-139743]	–	10.44
Nc1ccnc(N2CCC(CCOc3ccnc4cc(Cl)ccc34)CC2)c1 [TCMDC-141365]	–	-42.39
COc1nc2c(CCN3CCC(NCc4ccc5c(n4)NC(=O)CO5)CC3)c(Cl)cnc2cc1F [TCMDC-135766]	–	-7.442
COc1ccc(Cl)cc1NC(=O)C(C)Nc1ccc(-c2ccccc2)cc1 (stereo not drawn) [TCMDC-123559]	–	-53.48
CN(c1ccccc1C(=O)Nc1ccccc1Oc1ccccc1)S(=O)(=O)c1ccccc1 [TCMDC-125092]	–	-61.36
CC1(C)N=C(N)N=C(N)N1OCCCNC(=O)c1ccc(C(=O)NCCCON2C(N)=NC(N)=NC2(C)C)cc1 [TCMDC-131677]	–	3.216
Cc1cccc2[nH]c(-c3cccc(-c4ccc(CN5CCCC5CN)cc4)c3)nc12 (stereo not drawn) [TCMDC-132991]	–	36.61
O=C(/C=C/c1ccc(Cl)c(Cl)c1)NCCCCCN1CC[C@H](NC(=O)/C=C/c2ccccc2)C1 [TCMDC-139561]	–	-7.699
COc1ccc2c(NN=Cc3ccncc3)cc(C)nc2c1 [TCMDC-142038]	–	85.05
CCCCCCCSc1ccc(CC(C)NCC(O)c2cccc(Cl)c2)cc1 (centres unmarked) [TCMDC-131493]	–	21.35
Oc1ccc(CCNc2nc(NCCCOc3ccccc3-c3cccnc3)nc(N3CCNCC3)n2)cc1 [TCMDC-134137]	–	19.58
O=C(Nc1ccccc1C(F)(F)F)NC1CCC(CN2CCC(c3c[nH]c4ccccc34)CC2)CC1 (centres unmarked) [TCMDC-140177]	-23.5	–
Cc1cc(N)nc2ccc(-c3ccc(CN)cc3)cc12 [TCMDC-137785]	–	97.26
COc1ccc(C[C@H](N)C(=O)N[C@H]2[C@@H](O)[C@H](n3cnc4c(N(C)C)ncnc43)O[C@@H]2CO)cc1 [TCMDC-123927]	96.23	–
CC(C)C[C@H](NC(=O)c1cc2ccccc2s1)C(=O)N[C@H]1CCN(Cc2ccc(OC3CCN(C)C3)c(Cl)c2)C1 (stereo partly drawn) [TCMDC-140293]	–	19.83
Cc1cccc2[nH]c(-c3cccc(-c4cccc(NC(=O)c5ccc(C(N)=O)cc5)c4)c3)nc12 [TCMDC-132192]	–	-7.489
CCCC(=O)Nc1ccc(Cl)c(NC(=O)COc2cc(C)ccc2C(C)C)c1 [TCMDC-123706]	–	-6.515
COC(=O)C1=C(C)NC2=C(C(=O)CC(c3ccc(OC)c(OC)c3)C2)C1c1cccc(O)c1 (stereo not drawn) [TCMDC-125609]	–	17.77
Cc1ccc(Nc2nc3cc(Nc4ccnc(Nc5ccc(CS(C)(=O)=O)cc5)n4)ccc3o2)cc1 [TCMDC-141799]	–	11.69
Cn1nc(-c2ccc(S(=O)(=O)NC3CCC(CN4CCC(c5c[nH]c6ccccc56)CC4)CC3)s2)cc1C(F)(F)F (centres unmarked) [TCMDC-140174]	96.23	–
Cn1cccc1CCNCc1ccc(-c2cccc(-c3nc4ccccc4[nH]3)c2)cc1.O=C(O)C(F)(F)F [TCMDC-132543]	–	2.509
N=C(N)c1ccc(-c2cc3ccc(C(=N)N)cc3[nH]2)cc1 [TCMDC-123458]	–	53.3
CN(Cc1cccc(O)c1)C1CCCN(c2cc(NC(=O)c3ccc(F)cc3)ccn2)C1 (stereo not drawn) [TCMDC-134960]	–	-31.52
CCN(CC)CCCC(C)Nc1cc(C=Cc2ccccc2Cl)nc2cc(Cl)ccc12 (centres unmarked) [TCMDC-124294]	–	59.52
